Assay results published in PubChem BioAssay (NCATS).
Results filed as inconclusive are left out. Entries that show only a call come without a potency. Calls of active or inactive are those of the source. Calls follow the shape of the dose curve; as a rule, active = well fitted inhibition curve with a large enough effect; inconclusive = small, poorly fitted or top-dose-only effect; inactive = no such curve, though single readings can be large or run the other way.

Assay: Secretion counterscreen for inhibitors of the SERCaMP assay screened against the NCATS CANVASS Library (AID 1347390);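 also: light from luciferase secreted into medium read as a measure of general secretion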
Conditions: SH-SY5Y constitutive GLuc secretion, luminescence, 20 h; series mostly up to 76.6 µM
Excerpt: Natural products and their derivatives continue to be wellsprings of nascent therapeutic potential. However, many laboratories have limited resources for biological evaluation, leaving their previously isolated or synthesized compounds largely or completely untested. To address this issue, the Canvass library of natural products was assembled (https://tripod.nih.gov/canvass), in collaboration with academic and industry researchers, for quantitative high-throughput screening (qHTS) across a diverse set of cell-based and biochemical assays. The pure (>85% purity by liquid chromatography/mass spectrometry [LC/MS]) Canvass library of 346 natural products were submitted by 45 academic laboratories and companies around the world. We collected pure natural products to circumvent deconvolution and structure elucidation due to time and resource limitations. The library was formatted into 1536-well plates and evaluated in 50 qHTS (in an 11-pnt concentration series) bioassays with broad scope of disease-relevant mechanisms. The resulting data set from 50 different assays was then systematically analyzed to identify overall trends and specific natural products with interesting biological activities. Reported herein are the results of each individual qHTS and their corresponding assay protocol. Compounds that interfere with the secretory pathway can show activity in the SERCaMP assay. This type of false positive is identified using a constitutively secreted GLuc reporter. National Center for Advancing Translational Sciences (NCAwsTS), Rockville, MD National Institute of Health (NIH), Bethesda, Maryland
SERCaMP secretion assay protocol: 1. In a white-solid bottom 1536-well tissue culture plate (Corning 7494), 5 uL of SH-SY5Y-GLuc STOP cells were dispensed using a Multidrop Combi (Thermo Fisher Scientific) at a final concentration of 1000 cells / well. 2. The assay plates were incubated for 4 hours at 37C, 5% CO2, 95% humidity to acclimate and attach. 3. […] of compounds (in DMSO; columns 5-48), and positive control Brefeldin A (1 mM; 1:2 dilution; 16-points; n = 2; column 2, rows 1-32) were pin transferred into the assay plates using the Kalypsis pin tool (Wako USA) equipped with a 1536-well pin heads. This yields a final concentration range of 0.0001 - 4.6 uM for the Brefeldin A and 0.001 - 77 uM for the compounds. 4. The assay plates were incubated for 20 hours at 37C, 5% CO2, 95% humidity. 5. After incubation, 1 uL of (7x) substrate Coelenterazine (diluted 1:200 in Pierce Glow Assay buffer) was dispensed into columns 1 - 48, rows 1 - 32. 6. The plates were centrifuged for 5 seconds at 1000 rpm. 7. Luminescence signal was obtained via the ViewLux plate reader (Perkin Elmer) using the clear emission filter and 1x binning, 5 seconds exposure settings.
Potency is read from the fitted curve at half-maximal effect.

With C[C@]12CCC3[C@@H](CC[C@@H]4C[C@@H](O)CC[C@]34CO)[C@@]1(O)CC[C@@H]2C1=CC(=O)OC1 (stereo partly specified) as the compound, how does the Potency read?
Its Potency is 7670 nM (active).

For C/C=C(\C)C(=O)O[C@@H]1[C@@H](O)[C@@H]2O[C@H]3[C@H](O[C@@H](CCCCC)CCCCCCC(=O)CCC(=O)OC[C@@H](O2)[C@H]1OC(=O)/C=C/c1ccccc1)O[C@H](C)[C@H](OC(C)=O)[C@@H]3O, which Potency is on record?
Its Potency is 76.7 nM (active).

Which Potency does the source give for CCCCC1CC[C@H]2CCCC(CCC)N12 (stereo partly specified) here?
The Potency was “inactive”.

Which Potency does the source give for C/C=C/[C@@H]1[C@H]2C[C@@H](C)CC[C@@H]2C(C)=C[C@H]1C(=O)c1c(O)c(-c2ccc(O)cc2)c[nH]c1=O here?
The Potency was “inactive”.

Which Potency does the source give for COC1C(O)C(C)OC(OC2C(Oc3cccc4c(O)c5c(=O)oc6ccc(C)c7c(=O)oc(c34)c5c67)OC(C)C(O)C2O)C1O (stereo unspecified) here?
The Potency was 30500 nM (active).

For O[C@H]1C=C[C@@]23CCN(Cc4cc5c(cc42)OCO5)[C@@H]3C1, which Potency is on record?
Its Potency is “inactive”.

For CO[C@H]1C[C@H](O[C@H]2[C@@H](O)C[C@H](O[C@H]3CC[C@]4(C=O)[C@H]5CC[C@]6(C)C(C7=CC(=O)OC7)CC[C@]6(O)[C@@H]5CC[C@]4(O)C3)O[C@@H]2C)O[C@H](C)[C@H]1O[C@H]1C[C@@H](OC)[C@@H](O[C@@H]2O[C@H](CO)[C@@H](O)[C@H](O)[C@H]2O)[C@@H](C)O1 (stereo partly specified), which Potency is on record?
Its Potency is 767 nM (active).

For CCC(=O)N[C@@H](C[C@H](C)C(Cl)(Cl)Cl)C(=O)N1C(=O)C=C(OC)[C@@H]1C[C@H](C)C(Cl)Cl, which Potency is on record?
The Potency was “inactive”.

Which Potency does the source give for C/C=C1/CN2C3CC1C1=CCC(=O)N4c5ccccc5[C@@]3(C[C@@H]2C2=C[C@H]3C5CC6N(CC[C@@]67c6ccccc6N(C2=O)[C@@H]37)C/C5=C/C)[C@H]14 (stereo partly specified) here?
Its Potency is 43100 nM (active).

Which Potency does the source give for C=C[C@]12C=CCN3CC[C@@]4(c5ccccc5NC(=O)[C@@H]4C1)[C@@H]32 here?
Its Potency is “inactive”.

With CC[C@@H]1CN2CCc3c([nH]c4cccc(OC)c34)[C@@H]2C[C@@H]1/C(=C\OC)C(=O)OC as the compound, how does the Potency read?
The Potency was “inactive”.

For CO[C@H]([C@@H](C)[C@H]1O[C@]1(C)C[C@H](C)/C=C/C=C(\C)[C@H]1O[C@@H](CC(=O)O)CC[C@@H]1C)[C@@H](C)O, which Potency is on record?
The Potency was “inactive”.

For C=CC(C)(C)[C@@]12C[C@H]3C(=O)N/C(=C/c4cnc[nH]4)C(=O)N3[C@@H]1Nc1ccccc12, which Potency is on record?
Its Potency is “inactive”.

Which Potency does the source give for CC[C@@H]1CN2CCC3(Nc4cccc(OC)c4C3=O)[C@@H]2C[C@@H]1/C(=C\OC)C(=O)OC (stereo partly specified) here?
Its Potency is “inactive”.

With C1=C2CCCN[C@H]2C2CC1[C@H]1CCCCN1C2 (stereo partly specified) as the compound, how does the Potency read?
Its Potency is “inactive”.

For CC[C@]12C=CCN3CC[C@]4(C(=C(C(=O)OC)C1)Nc1ccccc14)[C@@H]32, which Potency is on record?
The Potency was “inactive”.

With C/C(=C\[C@H](C)C(=O)C[C@H](O)CC1CC(=O)NC(=O)C1)[C@@H]1OC(=O)/C=C/CC/C=C/C=C/[C@@H]1C as the compound, how does the Potency read?
The Potency was 305 nM (active).

With CO[C@@H](/C=C/CC/C=C/C(=O)O)[C@@H](O)[C@H](C)/C=C(\C)[C@H](O)[C@H](C)C(=O)CCCC1CC(=O)NC(=O)C1 as the compound, how does the Potency read?
Its Potency is “inactive”.

With CCCC[C@@H](C)/C=C1/CN2CCC[C@H]2[C@@](C)(O)[C@@H]1O as the compound, how does the Potency read?
The Potency was “inactive”.

Which Potency does the source give for C/C=C1/CN2CC[C@@]34c5ccccc5N(C)[C@@H]3[C@@H]2C[C@@H]1[C@H]4C(=O)OC here?
The Potency was “inactive”.

Which Potency does the source give for CCCC[C@@H]1CC[C@H]2CCCC(CCCO)N12 (stereo partly specified) here?
The Potency was “inactive”.

With CO[C@H]1[C@H](O[C@H]2CC[C@]3(C=O)[C@H]4CC[C@]5(C)[C@@H](C6=CC(=O)OC6)CC[C@]5(O)[C@@H]4CC[C@]3(O)C2)O[C@H](C)[C@H](O)[C@@H]1OC as the compound, how does the Potency read?
Its Potency is 767 nM (active).

With C=CC(C)(C)[C@@]12C[C@H]3C(=O)N/C(=C\c4cnc[nH]4)C(=O)N3[C@@H]1Nc1ccccc12 as the compound, how does the Potency read?
Its Potency is “inactive”.

Which Potency does the source give for C[N+](C)(C)CCc1c[nH]c2ccccc12 here?
The Potency was “inactive”.

For c1ccc2nc3c(cc2c1)[nH]c1ccccc13, which Potency is on record?
The Potency was “inactive”.

For C/C=C1/CN2CC[C@]34C(=C(C(=O)OC)[C@H]1C[C@H]23)Nc1ccccc14, which Potency is on record?
The Potency was “inactive”.
